Assay [1] in a line: compounds altering viability of human ES cells (AID 493140; call rule not given here;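 also: cells exposed to compounds for four days before counting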). The following applies: human embryonic stem cell survival screen; stronger effect = higher value.
A short description of assay [2]: P. berghei load reduction in hepatocytes – cell-based, HepG2, luciferase luminescence, HepG2 viability, primary screen (AID 624349).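 Also: 100% = mean of DMSO negative control wells on the same plate.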 The following applies: P. berghei liver stage in HepG2, luciferase luminescence, concentration not given here; parasite load remaining: stronger effect = lower value; viability: measured here: HepG2 viability without parasites.
Assay [3] is described as follows: Wnt pathway potentiators raising nuclear beta-catenin – imaging, WNT3A-conditioned medium, mouse C2C12, NPC library, primary screen (AID 1117326; in the data active = nuclear beta-catenin stimulation mostly above about 4.2%, no sharp cut-off; inactive = mostly below about 10%). The following applies: stronger effect = higher value.
The nature of assay [4]: stimulators of insulin release from INS-1E, primary screen, cell-based, 5 mM glucose, NPC library (AID 1117329;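 active = compound raises insulin release from rat beta cells at 5 mM glucose, no numeric limit stated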). Conditions: rat INS-1E insulin secretion, at 10 µM, stronger effect = higher value.
The nature of assay [5]: growth inhibition of GSK3B-pretreated HCT116 cells – cell-based, CellTiter-Glo, 0.2 to 20 µM (AID 1117336;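 active = compounds lowering colon cancer cell viability after pretreatment blocking the GSK3B kinase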). Conditions: HCT116 viability after GSK3B inhibitor, at 20 µM, stronger effect = higher value. (In ATP-based viability assays light output follows the ATP content of the culture.)
A short description of assay [6]: inhibition of endothelial tube formation, primary screen, imaging, VEGF stimulated, CD31 staining, tube area, NPC library (AID 1117340;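 active = compound that reduces growth-factor-driven endothelial tube area in a mixed cell culture, no cutoff stated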). The following applies: VEGF-stimulated ADSC/ECFC co-culture, at 10 µM, stronger effect = higher value.
Assay [7] is described as follows: GLP1 release stimulators, primary, NCI-H716, NPC library (AID 1117341;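 active = compound raises GLP1 secretion from the human gut endocrine cells, with no numeric limit stated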). The following applies: NCI-H716 cells, at 10 µM, stronger effect = higher value.
Assay [8] is described as follows: HCT116 colon cancer cell growth inhibition, primary screen, CellTiter-Glo luminescence, NPC library (AID 1117342;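 active = compounds that lower survival of HCT116 colon cancer cells in the luminescence readout, no numeric limit stated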). Conditions: at 20 µM (top of the series).
The nature of assay [9]: reduced SW480 viability measured with CellTiter-Glo, NPC library, primary (AID 1117343;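 active = compounds that lower viability of the colon cancer cells in the luminescence readout, with no numeric limit stated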). Conditions: CellTiter-Glo luminescence; at 20 µM (top of the series) unless noted.
Assay [10] can be described thus: NPC library primary testing for decreased DLD-1 cell viability via CellTiter-Glo (AID 1117346;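 active = compounds that lower survival of DLD-1 colon cancer cells in the luminescence readout, no cutoff given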). The following applies: DLD-1 viability, CellTiter-Glo luminescence; at 20 µM (top of the series).
The nature of assay [11]: viability loss with induced miR-34 in A549 – imaging, A549 dox-inducible miR-34, nuclei and caspase counts, primary screen (AID 1347080;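 active = compounds whose cell count with miR-34 switched on is under 0.7 times the count with it off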). Conditions: A549 miR-34 inducible, Hoechst nuclei count, 48 h.
The nature of assay [12]: MELAS cybrid and Rieske KO viability enhancers – cell-based, MELAS cybrids, Rieske KO mouse fibroblasts, CellTiter-Glo, primary screen (AID 1508586;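 active = mean z-score across replicates of 1.96 or higher in either the MELAS or the Rieske mutant cell line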;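 also: z relative to plate mean and SD of compound and empty wells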). Conditions: low glucose.
The nature of assay [13]: compounds altering circadian rhythm period length – cell-based, LOPAC library, luminescence reporter (AID 2774; call rule not given here;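 also: values are relative to mean of DMSO wells on each plate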). Conditions: circadian reporter cells, at 7 µM, actives lie on both sides.
Assay [14] in a line: galactose survival enhancers in mitochondrial complex I cybrids – cell-based, galactose medium, ATP luminescence, primary screen (AID 1645843;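 active = z-score of at least 1.8 in each of two replicates, scored against plate mean and spread of sample wells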;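 also: positive z means more ATP and so rescue of galactose-driven cybrid death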). The following applies: complex I mutant cybrid cells, 72 h, stronger effect = higher value.
The mark [15] stands for this setting: stronger effect = lower value, cell number ratio, induced over uninduced.
[16] abbreviates: measured here: relative caspase fold change +Dox/-Dox.
Setting [17] is: measured here: total cells with miR-34 induction, stronger effect = lower value.
Where [18] appears, read: measured here: total cells without miR-34 induction.
Where [19] appears, read: MELAS cybrid survival, CellTiter-Glo 48 h, stronger effect = higher value.
The mark [20] stands for this setting: Rieske KO mouse fibroblast survival, CellTiter-Glo 72 h.

Several values for one entry are separate records, joined by “and”; a condition that tells them apart may be missing. Equal values may be shown once. Activity calls are given as the source filed them. Rule as the data show it, unless noted: active = parasite load remaining mostly below about 12% (no sharp cut-off); inactive = mostly above about 10%.

By viability is commonly meant a read-out of living cells in per cent, often relative to untreated cells.

On to `CC(CNC1CCCCC1)OC(=O)c1ccccc1` (stereo not drawn), for which the survival in assay [1] is 2.08 (inactive). Moreover, the parasite load remaining in assay [2] was 83.5% (inactive). Besides, the viability in assay [2] amounted to 92%. The nuclear beta-catenin stimulation in assay [3] (at 10 µM) was 0.9% (inactive); in assay [3] (stimulation, at 2 µM) it was 2.3%. The insulin secretion stimulation in [4] is 5.6% (inactive). Moreover, the viability decrease in assay [5] is -14.5% (inactive). Besides, the tube area decrease in [6] was 19.9% (inactive). Also, in assay [7], the GLP1 secretion stimulation was 3.9% (inactive). The inhibition of viability in assay [8] is -12.8% (inactive). Further, the viability decrease (inhibition) was -11.7% (inactive) in [9] and -10.5% (inactive) in assay [10]. The figures for the fold change in assay [11] (setting [15]) and in assay [11] (setting [16]) were 0.95 (inactive) and 0.946, respectively. In addition, the cell count in assay [11] (setting [17]) came out at 9180; in assay [11] (setting [18]) it was 9670. The values for the z-score in assay [12] (setting [19]) and in assay [12] (setting [20]) were -0.814 (inactive) and -0.57, respectively.
For `CC(C)NC[C@@H](O)COc1ccc(CC(N)=O)cc1`, the period change in assay [13] was 0.075 h (inactive). In addition, the survival in assay [1] is 2.17 (inactive). Also, in assay [2], the parasite load remaining was 88.2% (inactive). In addition, in assay [2], the viability came to 111%. The nuclear beta-catenin stimulation in assay [3] (at 10 µM) was 0.1% (inactive); in assay [3] (stimulation, at 2 µM) it was 1.2%. Moreover, the insulin secretion stimulation in assay [4] is -1.9% (inactive). Further, the viability decrease in [5] is -4.35% (inactive). Besides, the tube area decrease in assay [6] was -23.3% (inactive). Moreover, in assay [7], the GLP1 secretion stimulation was 3.3% (inactive). For the same compound, the inhibition of viability in assay [8] is 1.1% (inactive). In addition, the viability decrease (inhibition) in assay [9] is 11.3% (inactive); in assay [10] it was -7% (inactive). The fold change was 0.872 (inactive) in assay [11] (setting [15]) and 1.15 in assay [11] (setting [16]). For the same compound, the figures for the cell count in [11] (setting [17]) and in assay [11] (setting [18]) were 9650 and 11100, respectively. Moreover, the z-score in assay [12] (setting [19]) was 0.458 (inactive); in assay [12] (setting [20]), -0.0401.
Take `CC(C(=O)O)c1ccc(C(=O)c2ccccc2)s1` (stereo not drawn): in assay [1], the survival was 11.3 (inactive). Also, in assay [2], the parasite load remaining was 86.4% (inactive) and 106% (inactive). In addition, the viability in assay [2] was 112% and 75.4%. The nuclear beta-catenin stimulation in [3] (at 10 µM) is 0.5% (inactive); in [3] (stimulation, at 2 µM) it was 0.1%. Also, the insulin secretion stimulation in assay [4] is -2% (inactive). Further, the viability decrease in assay [5] was 4.35% (inactive). Also, the tube area decrease in [6] was 4% (inactive). Besides, in assay [7], the GLP1 secretion stimulation is -4.7% (inactive). The inhibition of viability in [8] was 7.4% (inactive). In addition, the figures for the viability decrease (inhibition) in assay [9] and in [10] were 37.4% (inactive) and 10.6% (inactive), respectively. In addition, the fold change is 0.849 (inactive) in [11] (setting [15]) and 1.29 in assay [11] (setting [16]). In addition, the cell count in assay [11] (setting [17]) worked out at 9200; in assay [11] (setting [18]), 10800. In addition, the z-score in [12] (setting [19]) is -0.736 (inactive); in assay [12] (setting [20]), -0.23.
For the compound `NCCC(O)(P(=O)(O)O)P(=O)(O)O`, the parasite load remaining in [2] was 25.4% (inactive). In addition, the viability in [2] was 75%. In addition, the nuclear beta-catenin stimulation in assay [3] (at 10 µM) is 1.8% (inactive); in assay [3] (stimulation, at 2 µM), -0.1%. Besides, the insulin secretion stimulation in assay [4] is -3.4% (inactive). Further, the viability decrease in assay [5] was -16% (inactive). Besides, the tube area decrease in assay [6] was 8.2% (inactive). The GLP1 secretion stimulation in assay [7] is 1.4% (inactive). Also, in [8], the inhibition of viability is -1.9% (inactive). Further, the results for the viability decrease (inhibition) in assay [9] and in [10] were 16.6% (inactive) and -6.8% (inactive), respectively. In addition, the fold change is 0.878 (inactive) in assay [11] (setting [15]) and 1.25 in assay [11] (setting [16]). The cell count in assay [11] (setting [17]) stood at 9450; in assay [11] (setting [18]), 10800. In addition, the values for the z-score in assay [12] (setting [19]), in assay [12] (setting [20]) and in assay [14] were 0.361 (inactive), -0.434 and 0.62 (inactive), respectively.

Source of the values: PubChem BioAssay.
